Consider 40 compounds from ChEMBL document CHEMBL1157539, “Thousands of chemical starting points for antimalarial lead identification” (Nature, 2010).

SMILES strings stand for the structures.

The subject of the first assay is Plasmodium falciparum. Nature of the assay: GSK_TCMDC: Inhibition of Plasmodium falciparum 3D7 in whole red blood cells, using parasite LDH activity as an index of growth. Test compounds present at 2uM. Format: functional.
Turning to `CN(C)Cc1ccc(CNC2CCN(Cc3ccccc3Cl)CC2)cc1.O=C(O)C(F)(F)F`, the Inhibition (commonly the drop in the measured response relative to a control, in per cent) is 82%.
The same measure, in the same setting: under `Cc1ccc(-n2c(C)cc(C(=O)CN3C(=O)NC(Cc4ccccc4)C3=O)c2C)cc1` (stereo not given) stands 82%; under `O=C(O)C(F)(F)F.O=C(O)CCc1ccc(-c2c[nH]c3ncc(-c4ccc5ncccc5c4)cc23)cc1`, 88%; under `C=CCOc1cc(Cc2cnc(N)nc2N)cc(OC)c1OC.Cl`, 81%.
Same read-out and setting: under `CC(C)(C)c1cc(Cl)cc(C(=O)Nc2cc([N+](=O)[O-])ccc2Cl)c1O` stands 91%.
Still for that read-out and setting: under `COc1ccc(Cl)cc1N1CCN(CCCNC(=O)c2ccc(-c3nc4c(C)cccc4[nH]3)s2)CC1` stands 98%.
`CC(C)C(=O)NC(NC(=S)Nc1ccc(Br)cc1)C(Cl)(Cl)Cl` (stereo not given) displayed an Inhibition of 93%.
Same read-out and setting: under `Nc1nc(O)c2cc(CNc3ccc(C(=O)N[C@@H](CCC(=O)O)C(=O)O)cc3)ccc2n1` stands 96%; under `COc1ccc(CNC(=O)Nc2cccc(-c3csc(NC(=N)N)n3)c2)cc1`, 80%; under `O=C(Nc1ccc(OC2CCN(CC3CC3)CC2)c(Cl)c1)c1ccc2ncccc2c1.O=C(O)C(F)(F)F`, 84%.
Still for that read-out and setting: for `COc1ccc(NC(=O)c2ccc(-c3cccc(OCc4ccccc4)c3)cc2)cc1N1CCN(C)CC1` the value was 85%; for `Cl.Oc1cccc(Nc2ccnc3cc(-c4nccs4)ccc23)c1`, 98%.
The same measure, in the same setting: for `Cc1nc(Nc2ccc(F)cc2)nc(N2CCc3ccccc3[C@@H]2C)c1C.Cl` the value was 92%.
As for `O=C(O)CCSc1ncnc2[nH]cnc12`, the Inhibition is 100%.
The same measure, in the same setting: for `c1ccc2sc(-c3csc(Nc4ccncc4)n3)nc2c1` the value was 86%; for `O=CO.c1ccc2c3c([nH]c2c1)C(c1ccc2c(c1)CCO2)N(c1ncnc(N2CCN(CCCN4CCOCC4)CC2)n1)CC3` (stereo not given), 80%; for `O=C(Nc1cccc(Cl)c1)c1cc2ccccc2cc1O`, 97%.
On the same count and under the same terms, for `CC(C)CNC(=O)c1ccc(-c2cccc(CN3CCC(N4CCCC4)CC3)c2)nc1.O=C(O)C(F)(F)F` the value was 81%; for `C[C@H]1CN(Cc2ccc(-c3cccc(CNC(=O)c4cccc(C(=O)c5ccc(Cl)c(Cl)c5)c4)c3)s2)CCN1.O=C(O)C(F)(F)F`, 99%; for `COc1ccc(NS(=O)(=O)c2ccc(Oc3nc(C)nc4sc5c(c34)CCCC5)cc2)cc1`, 96%.
Still for that read-out and setting: under `CCN1CCN(c2cc(C)c3cc(NC(=O)c4ccc(C(C)(C)C)cc4)ccc3n2)CC1` stands 85%; under `CC(=O)Nc1cccc(Nc2c3ccccc3nc3ccccc23)c1`, 82%.
Turning to `CC(C)Cc1csc(NC(=O)C=Cc2ccco2)c1C(=O)O`, the Inhibition was 82%.
On the same count and under the same terms, for `COc1c(C2CCN(CCCCNC(=O)C=Cc3ccccc3C(F)(F)F)CC2)ccc2c1CCCC2` the value was 96%; for `Cc1ccc(Nc2c3ccccc3nc3ccc(C)cc23)cc1`, 88%.
On to `N=C1SC(=Cc2cn[nH]c2-c2ccc(F)cc2)C(=O)N1c1nccs1`, for which the Inhibition was determined as 91%.
Still for that read-out and setting: for `Brc1ccsc1-c1nc(NC2CCN(Cc3ccccc3)CC2)no1` the value was 80%; for `O=C(O)C(F)(F)F.Oc1ccc(CNCC2CCN(CC3CCCCC3)CC2)cc1`, 82%.
The same measure, in the same setting: under `Cc1cc(OCCCN2CCC(NC(=O)c3ccc(Br)cc3)C2)c2ccccc2n1` (stereo not given) stands 85%; under `O=C(CN1C(=O)CC1S(=O)(=O)Cc1ccco1)NCCCCCCc1ccc(F)cc1` (stereo not given), 95%.
In turn, `COc1ccc(CN2CCN(CC(=O)Nc3cc(Cl)ccc3-n3cncn3)CC2)cc1F` displayed an Inhibition of 93%.
On to `O=C(Nc1nccs1)c1sc2ccccc2c1O`, for which the Inhibition turned out to be 96%.
On the same count and under the same terms, under `CC(C)CN1C(=O)C(c2ccc(F)c(F)c2)=C(O)C1c1ccccc1` (stereo not given) stands 94%; under `CCCN1CCN(CCNc2c3ccccc3nc3ccccc23)CC1`, 88%.
Still for that read-out and setting: for `Nc1[nH]c2ccccc2c(=O)c1-c1nc2ccccc2s1` the value was 97%; for `CN(C)c1ccc(NC(=O)Nc2ccnc3ccccc23)cc1Br.Cl`, 98%; for `CO/N=C(\C)c1ccc2c(c1)CCN(CCC1CCC(NC(=O)c3cccc(-c4noc(C)n4)c3)CC1)CC2.Cl` (stereo not given), 90%.
`COc1ccc2c(c1)C(C)(CCCN(C)C)C(=O)N2C.O=C(O)C(=O)O` (stereo not given): the Inhibition was 93%.
Same read-out and setting: under `CCCCNC(=O)C1CCCN(C(=O)c2ccc(O)c(-c3ccc(Cl)c(Cl)c3)c2)C1` (stereo not given) stands 83%; under `Cc1csc2nc(C(C)c3ccc(NC(=O)c4cccs4)cc3)oc(=O)c12` (stereo not given), 90%.

For another assay, the system named is HepG2. As to the kind of experiment: GSK_TCMDC: Percent inhibition of human HepG2 cell line. Test compounds present at 10uM. In kind it is functional.
Compound `CN(C)Cc1ccc(CNC2CCN(Cc3ccccc3Cl)CC2)cc1.O=C(O)C(F)(F)F` returned an Inhibition of 23%.
`Cc1ccc(-n2c(C)cc(C(=O)CN3C(=O)NC(Cc4ccccc4)C3=O)c2C)cc1` (stereo not given): the Inhibition was found to be 0%.
Still for that read-out and setting: for `O=C(O)C(F)(F)F.O=C(O)CCc1ccc(-c2c[nH]c3ncc(-c4ccc5ncccc5c4)cc23)cc1` the value was 30%; for `C=CCOc1cc(Cc2cnc(N)nc2N)cc(OC)c1OC.Cl`, 0%.
Take `CC(C)(C)c1cc(Cl)cc(C(=O)Nc2cc([N+](=O)[O-])ccc2Cl)c1O`: the Inhibition came to 79%.
In the case of `COc1ccc(Cl)cc1N1CCN(CCCNC(=O)c2ccc(-c3nc4c(C)cccc4[nH]3)s2)CC1`, the Inhibition is reported as 0%.
The same measure, in the same setting: for `CC(C)C(=O)NC(NC(=S)Nc1ccc(Br)cc1)C(Cl)(Cl)Cl` (stereo not given) the value was 0%.
`Nc1nc(O)c2cc(CNc3ccc(C(=O)N[C@@H](CCC(=O)O)C(=O)O)cc3)ccc2n1` came in with an Inhibition of 2%.
The same measure, in the same setting: for `COc1ccc(CNC(=O)Nc2cccc(-c3csc(NC(=N)N)n3)c2)cc1` the value was 8%; for `O=C(Nc1ccc(OC2CCN(CC3CC3)CC2)c(Cl)c1)c1ccc2ncccc2c1.O=C(O)C(F)(F)F`, 19%; for `COc1ccc(NC(=O)c2ccc(-c3cccc(OCc4ccccc4)c3)cc2)cc1N1CCN(C)CC1`, 29%.
Still for that read-out and setting: for `Cl.Oc1cccc(Nc2ccnc3cc(-c4nccs4)ccc23)c1` the value was 0%; for `Cc1nc(Nc2ccc(F)cc2)nc(N2CCc3ccccc3[C@@H]2C)c1C.Cl`, 12%.
Same read-out and setting: under `O=C(O)CCSc1ncnc2[nH]cnc12` stands 7%.
On to `c1ccc2sc(-c3csc(Nc4ccncc4)n3)nc2c1`, for which the Inhibition was 0%.
The same measure, in the same setting: for `O=CO.c1ccc2c3c([nH]c2c1)C(c1ccc2c(c1)CCO2)N(c1ncnc(N2CCN(CCCN4CCOCC4)CC2)n1)CC3` (stereo not given) the value was 37%; for `O=C(Nc1cccc(Cl)c1)c1cc2ccccc2cc1O`, 4%; for `CC(C)CNC(=O)c1ccc(-c2cccc(CN3CCC(N4CCCC4)CC3)c2)nc1.O=C(O)C(F)(F)F`, 4%.
Same read-out and setting: for `C[C@H]1CN(Cc2ccc(-c3cccc(CNC(=O)c4cccc(C(=O)c5ccc(Cl)c(Cl)c5)c4)c3)s2)CCN1.O=C(O)C(F)(F)F` the value was 3%.
On the same count and under the same terms, for `COc1ccc(NS(=O)(=O)c2ccc(Oc3nc(C)nc4sc5c(c34)CCCC5)cc2)cc1` the value was 5%; for `CCN1CCN(c2cc(C)c3cc(NC(=O)c4ccc(C(C)(C)C)cc4)ccc3n2)CC1`, 34%; for `CC(=O)Nc1cccc(Nc2c3ccccc3nc3ccccc23)c1`, 31%.
`CC(C)Cc1csc(NC(=O)C=Cc2ccco2)c1C(=O)O` came in with an Inhibition of 4%.
For `COc1c(C2CCN(CCCCNC(=O)C=Cc3ccccc3C(F)(F)F)CC2)ccc2c1CCCC2`, the Inhibition is given as 98%.
On the same count and under the same terms, under `Cc1ccc(Nc2c3ccccc3nc3ccc(C)cc23)cc1` stands 26%; under `N=C1SC(=Cc2cn[nH]c2-c2ccc(F)cc2)C(=O)N1c1nccs1`, 28%; under `Brc1ccsc1-c1nc(NC2CCN(Cc3ccccc3)CC2)no1`, 0%.
On the same count and under the same terms, under `O=C(O)C(F)(F)F.Oc1ccc(CNCC2CCN(CC3CCCCC3)CC2)cc1` stands 9%; under `Cc1cc(OCCCN2CCC(NC(=O)c3ccc(Br)cc3)C2)c2ccccc2n1` (stereo not given), 13%.
On the same count and under the same terms, under `O=C(CN1C(=O)CC1S(=O)(=O)Cc1ccco1)NCCCCCCc1ccc(F)cc1` (stereo not given) stands 0%; under `COc1ccc(CN2CCN(CC(=O)Nc3cc(Cl)ccc3-n3cncn3)CC2)cc1F`, 0%; under `O=C(Nc1nccs1)c1sc2ccccc2c1O`, 0%.
On to `CC(C)CN1C(=O)C(c2ccc(F)c(F)c2)=C(O)C1c1ccccc1` (stereo not given), for which the Inhibition was 0%.
On the same count and under the same terms, for `CCCN1CCN(CCNc2c3ccccc3nc3ccccc23)CC1` the value was 13%; for `Nc1[nH]c2ccccc2c(=O)c1-c1nc2ccccc2s1`, 16%; for `CN(C)c1ccc(NC(=O)Nc2ccnc3ccccc23)cc1Br.Cl`, 21%.
Still for that read-out and setting: under `CO/N=C(\C)c1ccc2c(c1)CCN(CCC1CCC(NC(=O)c3cccc(-c4noc(C)n4)c3)CC1)CC2.Cl` (stereo not given) stands 42%.
For the compound `COc1ccc2c(c1)C(C)(CCCN(C)C)C(=O)N2C.O=C(O)C(=O)O` (stereo not given), the Inhibition was found to be 8%.
The same measure, in the same setting: for `CCCCNC(=O)C1CCCN(C(=O)c2ccc(O)c(-c3ccc(Cl)c(Cl)c3)c2)C1` (stereo not given) the value was 3%; for `Cc1csc2nc(C(C)c3ccc(NC(=O)c4cccs4)cc3)oc(=O)c12` (stereo not given), 0%.
